Only some compounds are listed: those with a hit (about 19% of all), similar ones and a draw of the others.
Shiga toxin inh: blocks Shiga toxin action in Vero cells | Vero cells, Shiga toxin protein synthesis inhibition reporter | inhibition, % at 38.7 µM | 290,000 tested, 9.2% active | AID 2315; in the data active = inhibition mostly above about 28%, no sharp cut-off; inactive = mostly below about 43%; note: 0% is about no effect
Cycloheximide cs: counter-screen hit for Shiga toxin inhibitors, cycloheximide. cell reporter, cycloheximide protein synthesis inhibition counterscreen. max response, %. 300,000 tested, 12% active. AID 2314; in the data active = max response mostly above about 13%, no sharp cut-off; inactive = mostly below about 14%; note: read at 38.3 µM for the half of the compounds with a filed dose; 0% is about no effect
Pf growth 48h: inhibits P. falciparum growth in the first generation, 48 h | AID 504832 | P. falciparum luciferase growth in erythrocytes, 48 h | Potency, µM (titrated, usually from 28.7 µM), for inactives: top-dose activity change, negative = inhibition, usual class: inhibitors | 310,000 tested, 5.9% active; note: potency is the fitted concentration of half-maximal effect; % is set by controls: 0 for no effect and ±100 for the full control effect
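First compound was added to culture medium, then infected red cells at 0.1% parasitemia and 2% hematocrit (final). After incubation at 37 C under 5% CO2, luciferase detection reagent was dispensed and light output recorded.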
MARV entry inh: Marburg virus entry inhibition | Potency, µM (series often up to 37.8 µM), for the others: top-dose activity change, negative = inhibition, hits mostly inhibitors | 300,000 tested, 1.8% active | Marburg virus pseudotyped entry inhibition, cell reporter | AID 540276; calls by dose curve; tested in HEK293 cells; note: potency is the fitted concentration of half-maximal effect; % is set by controls: 0 for no effect and ±100 for the full control effect
Pf growth 96h: P. falciparum growth inhibition at 96 hour, primary screen for plastid delayed-death inhibitors. P. falciparum luciferase reporter growth, 96 h. Potency, µM (highest dose often 28.7 µM), without a hit: at the highest dose activity change, negative = inhibition, actives largely listed as inhibitors. 320,000 tested, 6.9% active; note: potency is the fitted concentration of half-maximal effect; % is set by controls: 0 for no effect and ±100 for the full control effect
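Delayed-death screen, second-generation endpoint: infected erythrocytes, 2% hematocrit, 0.05% parasitemia final; 96 hours at 37 C, 5% CO2; luciferase detection reagent; luminescence decrease equals reduced growth.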
LASV entry inh: blocks Lassa virus binding to or entry into cells; Lassa virus pseudotype entry inhibition, cell reporter; Potency, µM (doses to about 37.9 µM), for the others: at the highest dose activity change, negative = inhibition, most hits filed as inhibitors; 300,000 tested, 1.2% active; AID 540256; calls by dose curve; tested in HEK293 cells; note: potency is the fitted concentration of half-maximal effect; % is set by controls: 0 for no effect and ±100 for the full control effect; nearly all actives have a fitted effect of over 50% in size
Starred values were filed as active, the others as inactive; [ ] = remark or other dose. Unless noted, calls come from the whole dose curve; as a rule, active = well fitted inhibition curve with a large enough effect; inconclusive = small, poorly fitted or top-dose-only effect, or another doubt; inactive = no such curve, though single readings can be large or run the other way.

For Cc1nc2nc(-c3ccc(F)cc3)cn2nc1C the results were Shiga toxin inh 31.4, Cycloheximide cs 32.2*, Pf growth 48h 33.0% and Pf growth 96h 66.0%.
Screening COC(=O)c1ccc(/C(O)=C(\C#N)c2nc3ccccc3s2)cc1 returned Shiga toxin inh 26.0, Cycloheximide cs 20.0, Pf growth 48h 6.3%, MARV entry inh inconclusive and LASV entry inh -29.1%.
For CC12CC[C@H]3[C@@H](CCC4(O)C[C@H](O)CCC34/C=N/NC(=O)Cc3ccccc3)C1(O)CCC2C1=CC(=O)OC1 (stereo partly specified) the results were Shiga toxin inh 4.8, Cycloheximide cs -4.7, Pf growth 48h inconclusive, MARV entry inh inconclusive, Pf growth 96h -9.0% and LASV entry inh inconclusive.
For Cc1ccc(NC(=O)CS(=O)CC(=O)N(CC(=O)NC2CCCC2)c2cccc(C)c2C)cc1 (stereo unspecified) the results were Shiga toxin inh -19.6, Cycloheximide cs -2.7, Pf growth 48h inconclusive, MARV entry inh -13.8%, Pf growth 96h -16.2% and LASV entry inh 6.5%.
For C=CCn1c(=S)[nH]c2ccccc2c1=O the results were Shiga toxin inh -3.9, Cycloheximide cs -0.9, Pf growth 48h -8.5%, MARV entry inh -6.1%, Pf growth 96h inconclusive and LASV entry inh 27.4%.
C=C1C[C@]2(O)[C@@]3(C)CCC(=O)C(C)(C)C3=C(O)C(=O)[C@@]2(C)[C@@H]2C(=O)O[C@@](C)(C(=O)OC)C(=O)[C@@]12C was read as Shiga toxin inh 63.9*, Cycloheximide cs 25.6*, Pf growth 48h 16.7% and Pf growth 96h -16.0%.
For CCOC(=O)Cn1c(C)nc2ccccc21 the results were Shiga toxin inh -1.1, Cycloheximide cs -2.9, Pf growth 48h 41.9%, MARV entry inh 1.2%, Pf growth 96h inconclusive and LASV entry inh 6.6%.
`Cc1cccc(CSc2nnc(N)n2-c2ccccc2)c1` gave Shiga toxin inh 20.8, Cycloheximide cs -2.5, Pf growth 48h 23.4%, MARV entry inh -0.7%, Pf growth 96h 18.0% and LASV entry inh 13.1%.
`CSc1nc(N)n2nc(-c3ccccc3)cc2n1` gave Shiga toxin inh 69.9*, Cycloheximide cs 36.6*, Pf growth 48h 345.6%, MARV entry inh inconclusive, Pf growth 96h 170.3% and LASV entry inh -10.6%[46.1 µM].
COC(=O)c1cc(-c2c(C)nn(-c3ccccc3)c2C)n[nH]1 was read as Shiga toxin inh 57.5*, Cycloheximide cs 25.8*, Pf growth 48h 27.9%, MARV entry inh 15.1%, Pf growth 96h -5.8% and LASV entry inh 7.3%.
For O=C(CSc1nccn(-c2ccc(Br)cc2)c1=O)NCc1ccccc1 the results were Pf growth 48h 13.1µM*, MARV entry inh inconclusive, Pf growth 96h inconclusive and LASV entry inh -10.9%.
CCC1=C(OC(=O)N(CC)CC)N2C(=O)OC(=NCCOC)[C@]2(Cc2ccccc2)[C@H]2C1=CC[C@H]1C(=O)N(CC(=O)OC)C(=O)[C@H]12 was read as Shiga toxin inh -7.7, Cycloheximide cs 11.1, Pf growth 48h 9.28µM* and Pf growth 96h inconclusive.
For NC(CSCc1ccccc1Cl)C(=O)O (stereo unspecified) the results were Shiga toxin inh -6.5, Cycloheximide cs 5.3, Pf growth 48h 3.6%, MARV entry inh inconclusive, Pf growth 96h 24.7% and LASV entry inh -28.9%.
For CN1c2ccccc2C(=O)N2CCc3c([nH]c4ccccc34)C21 (stereo unspecified) the results were Shiga toxin inh 22.9 and Cycloheximide cs 0.8.
Cc1ccc(C)c(OCc2ccc(C(=O)NN)o2)c1 was read as Shiga toxin inh 10.0, Cycloheximide cs 10.7, Pf growth 48h inconclusive and Pf growth 96h -24.0%.
`COc1ccc(-c2cc([N+](=O)[O-])ccc2OCC(=O)N(C)CC(=O)Nc2ccc(C)cc2)cc1` gave Pf growth 48h 6.57µM*, MARV entry inh inconclusive, Pf growth 96h 9.28µM* and LASV entry inh inconclusive.
Screening COc1cccc(/C=C2\Oc3cc(OCC(=O)N4Cc5ccccc5C[C@H]4C(=O)O)ccc3C2=O)c1 returned Shiga toxin inh 3.0, Cycloheximide cs -2.3, Pf growth 48h -1.0% and Pf growth 96h 22.5%.
`CCOc1cccc(C(=O)Nc2ccc3ccccc3c2)c1` gave Shiga toxin inh 36.8, Cycloheximide cs 20.6*, Pf growth 48h 110.4%, MARV entry inh inconclusive, Pf growth 96h -55.0% and LASV entry inh inconclusive.
CC(=O)O[C@@H]1C[C@H]2C(C)(C)C(=O)C=C[C@]2(C)[C@H]2CC[C@@]3(C)[C@H](c4ccoc4)OC(=O)[C@H]4O[C@]43[C@@]21C was read as Shiga toxin inh 30.5, Cycloheximide cs 1.9, Pf growth 48h 1.65µM*, MARV entry inh inconclusive, Pf growth 96h 3.29µM* and LASV entry inh 18.4µM*.
`CCOC(=O)N1CCN(C(=O)C(c2ccccc2)c2ccccc2)CC1` gave Shiga toxin inh 21.4, Cycloheximide cs -3.0, MARV entry inh -10.8%, Pf growth 96h -6.0% and LASV entry inh -26.7%.
`Cc1c(C(=O)N2CCc3ccccc3C2)oc2ccccc12` gave Shiga toxin inh 74.1*, Cycloheximide cs 38.6*, Pf growth 48h 43.8% and Pf growth 96h 2.2%.
O=C(CSc1nnc(-c2ccncc2)o1)Nc1nncs1 was read as Shiga toxin inh -1.6, Cycloheximide cs -5.4, Pf growth 48h 20.8%, MARV entry inh 0.7%[46.1 µM], Pf growth 96h inconclusive and LASV entry inh 0.3%.
CCCCn1c(N)c(N(CC(C)C)C(=O)C2CCN(C(=O)c3ccc(Cl)cc3)CC2)c(=O)[nH]c1=O was read as Pf growth 48h 3.0%, MARV entry inh inconclusive, Pf growth 96h 6.2% and LASV entry inh -29.4%[46.1 µM].
Screening Fc1cccc(Cc2noc(CN3CCOCC3)n2)c1 returned Shiga toxin inh 3.8, Cycloheximide cs 0.7, Pf growth 48h 13.4% and Pf growth 96h -0.8%.
`CCOC(=O)C(C#N)c1ccccn1` (stereo unspecified) gave Shiga toxin inh 64.0, Cycloheximide cs 29.4*, Pf growth 48h 63.9%, MARV entry inh 26.7%, Pf growth 96h 24.3% and LASV entry inh 48.5%[14.3 µM].
CC(C)CN(C(=O)CSc1nn(-c2ccc(Cl)cc2)c(=S)s1)C1CCS(=O)(=O)C1 (stereo unspecified) was read as Shiga toxin inh -12.8, Cycloheximide cs -4.2, Pf growth 48h 8.28µM*, MARV entry inh inconclusive, Pf growth 96h inconclusive and LASV entry inh inconclusive.
CN(C)C(=O)Oc1cccc(NC(=O)N2CCOCC2)c1 was read as Shiga toxin inh -1.6, Cycloheximide cs -1.5, Pf growth 48h 6.4%, MARV entry inh 3.7%, Pf growth 96h 80.8% and LASV entry inh -0.9%.
Screening O=C(CSc1ncccn1)NCc1cccs1 returned Shiga toxin inh 41.9, Cycloheximide cs 15.9, Pf growth 48h -13.2%, MARV entry inh 7.6%, Pf growth 96h 52.7% and LASV entry inh -4.5%.
Screening CCN(CC)c1ccc(C=NNc2ccc([N+](=O)[O-])cn2)cc1 returned MARV entry inh inconclusive and LASV entry inh -11.5%[46.1 µM].
O=S(=O)(Nc1ncnc2c1oc1ccccc12)c1ccc(Cl)s1 was read as Shiga toxin inh -5.8, Cycloheximide cs 15.6*, Pf growth 48h 50.6%, MARV entry inh 4.9%, Pf growth 96h 34.6% and LASV entry inh 28.9%.

Screening results (PubChem)
